Experimental data taken from PubChem BioAssay AID743315 (Broad Institute, 2014).
Entries with a potency or affinity are not part of this list. Calls of active or inactive are those of the source.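 Rule for the calls: active = cell killing, with a fitted active concentration at or below twice the top valid dose tested; inconclusive = flat curve with moderate cell loss, or an unreliable fit; inactive = effect in the rising direction, plus the rest.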

assay: loss of HEK293T viability via ATP – cell-based, plate reader, dry powder, set 10, cytotoxicity control, dose response (AID 743315); details: CellTiter-Glo ATP luminescence, 72 h; series mostly up to 26 µM

| Compound | outcome |
| --- | --- |
| COc1ccccc1OCCn1c(=S)[nH]c2ccccc21 | inactive |
| Cc1cccc2[nH]c(=S)n(CCOc3ccccc3)c12 | inactive |
| Cc1ccc(C)c(OCCn2c(=S)[nH]c3ccccc32)c1 | inactive |
